Dicer processing = human Dicer pre-microRNA cleavage inhibition; 47,000 tested, 6% active; AID 1347074; cat-ELCCA pre-miR-21 Dicer processing, chemiluminescence; hits give high values; z-score at 25 µM; Q9UPY3; in the data active = z-score above about 3, passing the limit was not always enough;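 also: plate controls were vehicle for no effect and no enzyme for full effect; higher signal means more uncleaved substrate so more Dicer inhibition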
* marks the source's active call; other numbers are inactive results. The sample as a whole holds a higher share of hits than the screen did.

How did C=CCOC(=O)COc1ccc2c(c1)oc(=O)c1ccccc12 do in these assays?
Dicer processing: 0.38

Results for CCCc1ccc(-c2nc(-c3ccc(C(F)(F)F)cn3)no2)cc1 ?
Dicer processing: -0.18

How did CCOC(=O)c1c(NS(=O)(=O)c2ccc(OC)c(OC)c2)sc2c1CCCC2 do in these assays?
Dicer processing: -1.6

Results for CC(=O)Oc1ccc2c(c1)C(=O)c1cc(OC(C)=O)ccc1-2 ?
Dicer processing: 6.17*

Results for C/S(=N\C(=O)Nc1ccc(Cl)cc1)c1sc(Cl)c2c1C(=O)CCC2 (configuration not stated) ?
Dicer processing: -1.72

What do the screens show for `CSC(SC)=C(C#N)S(=O)(=O)c1ccc(Cl)cc1`?
Dicer processing: 3.16*

Results for CCOc1ccc2c(c1)-c1c(sn(-c3ccc(OC)cc3)c1=S)C(C)(C)N2 ?
Dicer processing: 6.67*

Results for Cc1ccc2ncc(NC(=O)c3ccc(F)cc3)c(=O)n2c1 ?
Dicer processing: -0.07

Results for CCOC(=O)C1=C(C)NC2=C(C(=O)CCC2)C1c1ccc(O)c(OC)c1 (configuration not stated) ?
Dicer processing: -0.21

What do the screens show for `CCOC(=O)CSc1nnnn1-c1ccccc1`?
Dicer processing: 3.72*

How did O=C(Nc1nccs1)C1COc2ccccc2O1 (configuration not stated) do in these assays?
Dicer processing: 0.33

Results for CC1CCc2c(sc(NC(=O)Nc3ccc(Cl)cc3)c2C(N)=O)C1 (configuration not stated) ?
Dicer processing: 1.65

How did O=[N+]([O-])c1cn(Cc2ccc(F)cc2)cn1 do in these assays?
Dicer processing: 0.18

Results for CCn1c(CN2c3ccccc3Sc3ccccc32)n[nH]c1=S ?
Dicer processing: 0.6

How did Cc1nnc(NC(=O)C2c3ccccc3Oc3ccccc32)s1 do in these assays?
Dicer processing: 4.88*

What do the screens show for `CC(C)(C)c1ccc(C(=O)N/N=C(/C(=O)O)c2ccccc2)cc1`?
Dicer processing: 0.11

How did N#C/C(=C\c1sccc1Oc1ccccc1)C(=O)C1CC1 do in these assays?
Dicer processing: -1.2

How did CO/N=C1\CC(C)(C)Cc2c(-c3ccn(C(=O)Nc4ccc(Cl)cc4)n3)sc(SC)c21 do in these assays?
Dicer processing: 1.73

Results for COC(=O)N/N=C(\C)c1ccc(-c2ccccc2)cc1 ?
Dicer processing: 0.03

Results for O=C1CS/C(=N/N=C/c2cn(-c3ccccc3)nc2-c2ccccc2)N1 ?
Dicer processing: -0.63

How did Cc1csc(NS(=O)(=O)c2ccc(Cl)cc2)c1-c1nc2ccccc2s1 do in these assays?
Dicer processing: 4.18*

How did O[C@@]1(c2ccccc2)C2C3CC4C5C3C1C5C(F)(F)C42 (some centres not stated) do in these assays?
Dicer processing: 0.97

Results for O=C(O)CNC(=O)c1cccnc1Sc1ccc(Cl)cc1 ?
Dicer processing: 0.64

How did CCOC(=O)c1cc(Sc2cccc(OC)c2)cc(C(=O)OCC)n1 do in these assays?
Dicer processing: -0.79

Results for Cc1[nH]c2ccccc2c(=O)c1CN(C)C ?
Dicer processing: -0.83

What do the screens show for `CC(C)(C)OC(=O)NC(COCc1ccccc1)C(=O)NCc1ccccc1` (configuration not stated)?
Dicer processing: -0.87

How did O=C(Nc1cc(C(F)(F)F)cc(C(F)(F)F)c1)Nc1cc2ccccc2s1 do in these assays?
Dicer processing: 3.03*

What do the screens show for `CCc1nc(SCC(=O)c2ccc(O)c(O)c2)n[nH]1`?
Dicer processing: 0.01

Results for C/C(=N\NC(N)=O)c1csc2ccccc12 ?
Dicer processing: 2.23

Results for CS(=O)(=O)NCCc1ccncc1 ?
Dicer processing: 0.42

What do the screens show for `CCOC(=O)c1c(C)oc2cc(Cl)c(O)c(CN(C)C)c12`?
Dicer processing: 1.81

Results for Cc1cc(NC(=O)C(C)(C)Oc2ccc(Cl)cc2)no1 ?
Dicer processing: 0.89

From PubChem
